Compounds with a hit are over-represented: about 10% of the library has one in this group of screens.
SW480 rerep – induces DNA re-replication in SW480 colon adenocarcinoma cells; SW480 DNA re-replication, Hoechst DNA content imaging, 48 h; Potency, µM (titrated, usually from 46.1 µM), without a hit: at the top dose re-replication activation, usual class: activators; 1.8% of 340,000 active; AID 624297; also: % of control where 0% means no effect; nearly all actives have a fitted effect of over 55% in size
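250 cells/well; 23 nL cpd via pin tool; 48 hr, 37 C, 5% CO2; Hoechst 40 min; imager read of total nuclear intensity, ex 405/em 500-530 nm.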
MCF10A rereplic – inducers of DNA re-replication in MCF 10A breast cells; AID 624296; 2.9% of 350,000 active; Potency, µM (series often up to 46.1 µM), for inactives: at the highest dose activity, positive = re-replication, most hits filed as activators; MCF 10A DNA re-replication, Hoechst nuclear intensity, 48 h; also: % of control where 0% means no effect; nearly all actives have a fitted effect of over 50% in size
ELG1 DNA repair – inhibitors of ELG1-dependent DNA repair in HEK293T cells. 2.3% of 330,000 active. HEK293T ELG1-luciferase reporter, luminescence, 16 h; DNA damage induced by 5-fluorouridine. Potency, µM (titrated, usually from 46.1 µM), for the others: at the highest dose activity change, negative = inhibition, usual class: inhibitors. AID 504467; also: % is scaled to controls: 0 for no effect and ±100 for the full control effect; nearly all actives have a fitted effect of over 55% in size
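DMSO vehicle served as the neutral condition. Each well held 2,000 cells given 5-fluorouridine plus compound; after 16 hr at 37 °C/5% CO2, ONE-Glo was added and luciferase measured 30 min later.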
VP16 counter – Gal4-VP16 reporter inhibition counter-screen. Drosophila S2 Gal4-VP16 UAS-luciferase, luminescence, 20 h. Potency, µM (series often up to 53.6 µM), for the others: at the highest dose activity, negative = inhibition, most hits filed as inhibitors. 3.5% of 310,000 active. AID 2546;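 also: Gal4-VP16 expression switched on by copper sulfate through the metallothionein promoter; % is scaled to controls: 0 for no effect and ±100 for the full control effect; nearly all actives have a fitted effect of over 50% in size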
RORgamma inh – inhibitors of mouse ROR gamma transcriptional activity; AID 2551; Drosophila S2 Gal4-RORgamma UAS-luciferase reporter, 20 h; Potency, µM (titrated, usually from 53.6 µM), inactives show at the top dose activity change, negative = inhibition, actives largely listed as inhibitors; P51450; 5.4% of 310,000 active; also: % is scaled to controls: 0 for no effect and ±100 for the full control effect; nearly all actives have a fitted effect of over 60% in size
Target sequence (P51450 whole entry, looked up, the tested form may be a part): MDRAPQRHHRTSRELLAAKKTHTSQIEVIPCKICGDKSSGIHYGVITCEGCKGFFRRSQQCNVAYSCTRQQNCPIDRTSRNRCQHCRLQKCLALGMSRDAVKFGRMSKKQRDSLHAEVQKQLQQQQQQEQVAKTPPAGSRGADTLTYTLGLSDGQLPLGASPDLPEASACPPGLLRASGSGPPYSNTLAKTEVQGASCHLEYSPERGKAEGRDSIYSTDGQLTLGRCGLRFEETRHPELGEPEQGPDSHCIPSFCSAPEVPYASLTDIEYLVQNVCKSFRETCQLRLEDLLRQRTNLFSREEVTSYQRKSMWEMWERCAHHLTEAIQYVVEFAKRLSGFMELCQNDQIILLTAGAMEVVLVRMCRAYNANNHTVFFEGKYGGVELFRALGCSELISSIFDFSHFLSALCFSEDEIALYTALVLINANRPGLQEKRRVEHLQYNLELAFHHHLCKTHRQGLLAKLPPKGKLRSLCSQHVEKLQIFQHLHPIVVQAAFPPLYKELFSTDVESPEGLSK
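Schneider cells (Drosophila), stable Gal4 DBD–ROR gamma + UAS-luc; 1 hr cmpd preincubation; Cu2+ induction 700 uM final; 20 hr ambient; luminescence.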
* = called active by the depositor; ? = inconclusive; nt = not tested or not shown; [ ] = another dose, or the depositor's remark. Calls follow the shape of the dose curve; as a rule, active = well fitted curve in the direction sought with a large enough effect; inconclusive = small, poorly fitted or top-dose-only effect, or another doubt; inactive = no such curve, though single readings can be large; an effect the other way counts as inactive or inconclusive. Potency is read from the fitted curve at half-maximal effect.

SMILES	SW480 rerep	MCF10A rereplic	ELG1 DNA repair	VP16 counter	RORgamma inh
Cn1c(COc2ccccc2O)[n+](C)c2ccccc21	-1.5%	-1.5%	2.4%	-1.0%	-0.2%
CCC(C)C(=O)N1CCc2cc(-c3csc(N)n3)ccc21 (stereo unspecified)	0.9%	?	?	-4.1%	7.6%
NS(=O)(=O)c1cccc(NC(=O)Cn2nc(C(=O)O)c3ccccc3c2=O)c1	-1.4%	0.9%	5.4%	2.9%	12.7%
COc1cc(SC)ccc1C(=O)Nc1cc(C)c(OCC(=O)N2CCOCC2)c(C)c1	8.8%	1.7%	14.6µM*	-1.8%	12.8%
COc1ccc(N(CC(=O)NC2CCCC2)C(=O)c2ccc(C)s2)cc1OC	-1.3%	0.9%	2.0%	-8.3%	-15.0%
CC(C)OC(=O)c1cn(-c2ccccc2)nc1-c1ccc2c(c1)OCCO2	1.9%	?	23.1µM*	2.7%	-13.9%
Cc1cc(C)c(S(N)(=O)=O)c(C)c1-n1cnnn1	-0.8%	18.9%	2.0%	3.3%	8.91µM*
COc1ccc(COC(=O)N/N=C2/C[C@@H](O)[C@@H](O)[C@@H]3[C@@H]4C(=O)N(c5cccc(Oc6ccccc6)c5)C(=O)[C@H]4CC[C@H]23)cc1	nt	nt	nt	5.7%[10 µM]	12.8%[10 µM]
O=C(Nc1nc(-c2ccccc2)cs1)c1ccc(N2CCOCC2)c([N+](=O)[O-])c1	2.6%	?	3.66µM*	?	?
CC1=NNC(=O)C1CC(=O)N/N=C/C(Br)=C/c1ccccc1 (stereo unspecified)	14.3%	3.6%	5.8%	21.3%	-42.1%
CC(C)c1ccccc1NC(=S)N1CCN(S(=O)(=O)c2cccs2)CC1	-1.5%	18.2%	6.2%	1.4%	?
O=C(Cn1ncc(Cl)c(Cl)c1=O)NC(=O)NC1CCCCC1	13µM*	8.2µM*	?	nt	nt
CC1=C(C(=O)Nc2ccccc2C(=O)NC2CCCCC2C)SCCO1 (stereo unspecified)	?	8.2%	-1.0%	6.5%	-3.4%
CCc1nc(C(N)=O)c2[nH]c(=O)n(-c3ccc(OC)cc3OC)c2n1	-18.2%	0.0%	3.9%	-10.0%	-30.5%
CC(=O)Oc1c(I)cc(I)cc1C(=O)Nc1ccc(Cl)cc1	?	7.31µM*	-16.9%	?	?
O=C(N/N=C/c1cc2c(cc1[N+](=O)[O-])OCO2)c1ccc2c(c1)OCO2	-8.8%	-0.4%	15.4%	2.1%	17.5%
Cc1ccc(C)c(-c2cc(C(=O)NC3CC3)c3ccccc3n2)c1	0.6%	9.3%	2.2%	3.7%	-4.2%
Cc1cccn2c(=O)c3cc(C(=O)NC4CCCC4)c(=N)n(CCc4ccccc4)c3nc12	4.61µM*	2.59µM*	24.6%	-5.3%	-9.7%
CCOc1cc(NC(=S)NCC2CCCO2)c(OCC)cc1NC(=O)c1ccc(OC)cc1 (stereo unspecified)	-6.7%	-2.5%	13µM*	10µM*	11.2µM*
C/C(=N\NC(=O)Cc1csc(N2CCOCC2)n1)c1ccccc1	-8.1%	4.9%	-20.1%	4.3%	14.5%
CC1CCc2cc(F)ccc2N1S(=O)(=O)c1ccc(F)cc1 (stereo unspecified)	-0.6%	4.6%	-17.3%	0.6%	10µM*
Fc1ccc(NC(=S)N/N=C/c2cccc(Br)c2)c(F)c1	-1.1%	7.6%	0.0%	2.51µM*	0.708µM*
Cn1nnnc1Sc1ncnc2scc(-c3ccc4c(c3)OCO4)c12	12.4%	23.1µM*	-21.8%	nt	nt
COc1ccc(-c2cc(C(=O)N3CCN(C(c4ccccc4)c4ccccc4)CC3)no2)cc1OC	-1.4%	10.3µM*	-17.2%	-2.9%	17.2%
O=[N+]([O-])c1cc(O)c2ncccc2c1	-26.8%	?	2.59µM*	-2.2%	0.891µM*
SMILES	SW480 rerep	MCF10A rereplic	ELG1 DNA repair	VP16 counter	RORgamma inh
O=S(c1ccc2ccccc2c1)c1cnns1 (stereo unspecified)	?	13µM*	1.9%	?	11.2µM*
CCOc1ccc(C(C)NC(=S)NC2CCCCC2)cc1 (stereo unspecified)	?	3.3%	?	10µM*	3.16µM*
COCCCNC(CC(=O)Nc1cc(C)cc(C)c1)C(=O)O (stereo unspecified)	?	-0.3%	nt	nt	nt
O=C(Nc1nccs1)c1ccc(COc2ccc(F)cc2)o1	-6.0%	2.91µM*	-26.0%	?	?
COc1ccc(N2CCN(CC(=O)c3ccccc3)CC2)cc1	1.6%	5.9%	3.1%	2.8%	1.9%
NC(=O)c1nnn(-c2cccc(C(F)(F)F)c2)c1-c1ccccc1	-9.2%	-6.1%	-1.5%	-6.7%	8.5%
Cc1ccc(CN(Cc2ccccc2)C(=S)NCC(=O)NCc2cccnc2)o1	-12.7%	-0.8%	0.0%	6.8%	-14.4%
C=CCc1cccc(/C=N/NC(=O)CNc2cccc3ccccc23)c1O	?	?	1.6%	1.12µM*	0.562µM*
O=C(N/N=C/c1ccc[nH]1)c1cccnc1	-2.5%	-0.2%	8.2%	-9.9%	?
S=C(NCCSCc1ccc(Cl)cc1Cl)Nc1ccccc1	8.3%	?	-15.4%	3.98µM*	3.16µM*
O=c1c2ccccc2nc(-c2cccc(Cl)c2)n1O	-3.2%	2.1%	0.2%	nt	1.4%[0.365 µM]
COC(=O)c1ccc(C(NC(=O)OCc2ccccc2)/C(C)=C/[C@@H](C)C(=O)NCCN2CCOCC2)cc1 (stereo partly specified)	nt	nt	nt	0.5%	-21.8%
Cc1ccc(/C=N/NC(=O)c2c(-c3ccccc3)noc2C)c(O)c1	nt	nt	?	3.16µM*	3.16µM*
Cc1cc(C)cc(OCC(=O)Nc2ccccc2N2CCCCC2)c1	?	8.2µM*	-14.5%	4.8%	9.4%
CC(/C=N/NC(=O)c1cc(-c2ccc(C)o2)[nH]n1)=C\c1ccccc1	18.4µM*	23.1µM*	-3.3%	?	?
CCCN(CC(=O)Nc1ccccc1C)C(=O)/C=C/c1ccc(S(=O)(=O)N2CCCCCC2)cc1	-1.3%	3.4%	?	nt	nt
Cc1ccc2nc(-c3ccc(NS(=O)(=O)c4ccc(F)c(F)c4)cc3)sc2c1	?	10.3µM*	?	?	-41.8%
O=C(NCc1c(Cl)cccc1Cl)c1ccc2nnsc2c1	?	1.4%	?	6.7%	14.0%
C[C@@]1(C(NC(=O)c2ccccc2)c2ccc(-c3ccccc3)cc2)C[C@H]1C1CCCCC1 (stereo partly specified)	nt	nt	nt	0.2%	8.6%
O=C(/C=C/c1ccc(Br)o1)Nc1nnc(C2CC2)s1	nt	nt	?	-0.9%	0.5%
CCOC(=O)C1=C(C)N2C(=C(C#N)[C@@H]1c1ccc(C(=O)OC)cc1)SC[C@@]2(O)C(C)(C)C	?	20.6µM*	?	3.4%	4.1%
CCn1cc(C(=O)O)c(=O)c2cc(F)c(N3CCN(C(=S)NC(=O)c4ccc(F)cc4)CC3)cc21	-76.3%	13.4%	-15.9%	3.98µM*	2.51µM*
N/C(=N\OC(=O)c1ccc(Cl)cc1)c1ccn[nH]1	-5.2%	-33.3%	?	?	14.1µM*
Cc1ccc(S(=O)(=O)c2nc(-c3cccs3)oc2NCCCN(C)C)cc1	-2.4%	-6.4%	-17.6%	-3.5%	16.6%
O=C(NCCCN1CCN(CCCNC(=O)c2ccccc2F)CC1)c1ccccc1F	7.31µM*	18.8%	12.2%	12.4%	9.7%

Screening results deposited in PubChem BioAssay by National Center for Advancing Translational Sciences (NCATS).
